What follows are sequences tested against ZDHHC20 (assay: pooled miR-30 sensor sort-seq; sequence = guide strand). Details: shRNA.
For TATAGATAGGTAAAGCTCTTGC, the sensor-assay potency score (higher = more potent) was -0.117.
In the case of TTCAGCTCCATTCTCCAGCCAC, the sensor-assay potency score (higher = more potent) is reported as -0.374.
TCTTGTTGTCTTTCTTGGCTGA showed a sensor-assay potency score (higher = more potent) of 0.533.
With TTATAAAGTACTCTAAAACTGT the sensor-assay potency score (higher = more potent) was -0.589.
TAAAGTACTCTAAAACTGTTGC gave a sensor-assay potency score (higher = more potent) of 0.215.
With TTGGACAAGTAGAACTCTTTGG the sensor-assay potency score (higher = more potent) was -0.323.
In the case of TTGTAACAGAAGCTTGTTCTGG, the sensor-assay potency score (higher = more potent) is reported as -0.283.

The sequences below were run against ZDHHC24 in the same assay as above. Details: shRNA.
In the case of TGCCAGAGACACTCTGCCTGTG, the sensor-assay potency score (higher = more potent) is reported as -0.683.
For TAGCAGTAAGCCCAGCCCTGGC, the sensor-assay potency score (higher = more potent) was -1.6.
TCTGCCTGTGAGCAACATGAGC was tested, and the sensor-assay potency score (higher = more potent) was -1.73.
With TAGTTGCCGAAGCCCACGCAGC the sensor-assay potency score (higher = more potent) was -1.53.
Work on CCTGTGAGCAACATGAGCCAGG yielded a sensor-assay potency score (higher = more potent) of -2.43.
Work on AGACACTCTGCCTGTGAGCAAC yielded a sensor-assay potency score (higher = more potent) of -2.01.
For TGTGAGCAACATGAGCCAGGGA, the sensor-assay potency score (higher = more potent) was -0.189.
TGAGCAACATGAGCCAGGGAAG gave a sensor-assay potency score (higher = more potent) of -1.75.
In the case of TCCCATGGAAGAGCAGCCCAGC, the sensor-assay potency score (higher = more potent) is reported as -1.99.
In the case of TTGAGCAGCTGGAAGGCGGCCA, the sensor-assay potency score (higher = more potent) is reported as -0.092.
With TTGCCGAAGCCCACGCAGCGGC the sensor-assay potency score (higher = more potent) was -1.27.
In the case of TGAAGCAGCAGGCACAGGAAGG, the sensor-assay potency score (higher = more potent) is reported as -1.8.

Each sequence was assayed against ZDHHC4 in the same assay as above. Details: shRNA.
Work on TAAATCTGACATCACCACCAAG yielded a sensor-assay potency score (higher = more potent) of -0.923.
Work on ATACAGGACAAACAACAGGTAG yielded a sensor-assay potency score (higher = more potent) of -1.34.
For TACCACTCGTTAGTAGTCTGGT, the sensor-assay potency score (higher = more potent) was -0.0383.
In the case of ATCTCTTGAAGGTTGCTCCGAA, the sensor-assay potency score (higher = more potent) is reported as -0.154.
TTTGCTTTTGTTATAATGCCAG gave a sensor-assay potency score (higher = more potent) of -0.404.
Work on TTGGAAACATCACTTCATCAAA yielded a sensor-assay potency score (higher = more potent) of -1.15.
For TAGAAAGATCTCTTGAAGGTTG, the sensor-assay potency score (higher = more potent) was 0.193.
TTATACAGGAAAATATCTGTGC gave a sensor-assay potency score (higher = more potent) of 0.584.
TAAACGGGAACTACAGCTCAAA gave a sensor-assay potency score (higher = more potent) of -0.745.
TTGCTTTTGTTATAATGCCAGG showed a sensor-assay potency score (higher = more potent) of -1.32.
With TACTGAATAAGAAAGACCGTGT the sensor-assay potency score (higher = more potent) was 0.745.
In the case of TACAGGACAAACAACAGGTAGC, the sensor-assay potency score (higher = more potent) is reported as -0.502.

Each sequence was assayed against ZDHHC6 in the same assay as above. Details: shRNA.
TTCTGCAGTGATGTGAACGTGG gave a sensor-assay potency score (higher = more potent) of 0.312.
With TTGGTAACCACAACAGTTGTTG the sensor-assay potency score (higher = more potent) was -0.394.
TTTTCTAGGGAACCAACCCCTT was tested, and the sensor-assay potency score (higher = more potent) was -1.12.
Sequence TTTGTCTCCATATAACCAGTAT has a sensor-assay potency score (higher = more potent) of -0.758.
TGAAATTCACACTTCCTCCAGT gave a sensor-assay potency score (higher = more potent) of -0.0351.
Work on ATTTTGTCTCCATATAACCAGT yielded a sensor-assay potency score (higher = more potent) of -1.42.
For TATTCTTGAAACACCTTCTATA, the sensor-assay potency score (higher = more potent) was -0.715.
TCTTCTATTACTTTATAGCGAA was tested, and the sensor-assay potency score (higher = more potent) was -0.958.
For TTATTCTTGAAACACCTTCTAT, the sensor-assay potency score (higher = more potent) was -0.81.

Reference: the OligoGym collection
